Data from PubChem BioAssay (NCATS).
Inconclusive results are not listed. Some of the results follow. Activity calls are given as the source filed them. Unless noted, the call rests on the fitted dose curve; in most records, active means well fitted curve in the direction sought with a large enough effect; inconclusive means small, poorly fitted or top-dose-only effect, or another doubt; inactive means no such curve, though single readings can be large; an effect the other way counts as inactive or inconclusive.

Key:
[1] = molecular target: ATPase family AAA domain-containing protein 5 (Homo sapiens) (UniProt Q96QE3); assay: HTS assay for small molecules that inhibit ELG1-dependent DNA repair in human embryonic kidney (HEK293T) cells expressing luciferase-tagged ELG1: Hit Confirmation (AID 624248); settings: HEK293T ELG1-luciferase levels, luminescence; cells co-treated with 5-fluorouridine; further: potency means the concentration at half of the fitted maximal effect; nearly all actives have a fitted effect of over 55% in size
Sequence of ATPase family AAA domain-containing protein 5 (Homo sapiens) (Q96QE3 whole entry, looked up, the tested form may be a part): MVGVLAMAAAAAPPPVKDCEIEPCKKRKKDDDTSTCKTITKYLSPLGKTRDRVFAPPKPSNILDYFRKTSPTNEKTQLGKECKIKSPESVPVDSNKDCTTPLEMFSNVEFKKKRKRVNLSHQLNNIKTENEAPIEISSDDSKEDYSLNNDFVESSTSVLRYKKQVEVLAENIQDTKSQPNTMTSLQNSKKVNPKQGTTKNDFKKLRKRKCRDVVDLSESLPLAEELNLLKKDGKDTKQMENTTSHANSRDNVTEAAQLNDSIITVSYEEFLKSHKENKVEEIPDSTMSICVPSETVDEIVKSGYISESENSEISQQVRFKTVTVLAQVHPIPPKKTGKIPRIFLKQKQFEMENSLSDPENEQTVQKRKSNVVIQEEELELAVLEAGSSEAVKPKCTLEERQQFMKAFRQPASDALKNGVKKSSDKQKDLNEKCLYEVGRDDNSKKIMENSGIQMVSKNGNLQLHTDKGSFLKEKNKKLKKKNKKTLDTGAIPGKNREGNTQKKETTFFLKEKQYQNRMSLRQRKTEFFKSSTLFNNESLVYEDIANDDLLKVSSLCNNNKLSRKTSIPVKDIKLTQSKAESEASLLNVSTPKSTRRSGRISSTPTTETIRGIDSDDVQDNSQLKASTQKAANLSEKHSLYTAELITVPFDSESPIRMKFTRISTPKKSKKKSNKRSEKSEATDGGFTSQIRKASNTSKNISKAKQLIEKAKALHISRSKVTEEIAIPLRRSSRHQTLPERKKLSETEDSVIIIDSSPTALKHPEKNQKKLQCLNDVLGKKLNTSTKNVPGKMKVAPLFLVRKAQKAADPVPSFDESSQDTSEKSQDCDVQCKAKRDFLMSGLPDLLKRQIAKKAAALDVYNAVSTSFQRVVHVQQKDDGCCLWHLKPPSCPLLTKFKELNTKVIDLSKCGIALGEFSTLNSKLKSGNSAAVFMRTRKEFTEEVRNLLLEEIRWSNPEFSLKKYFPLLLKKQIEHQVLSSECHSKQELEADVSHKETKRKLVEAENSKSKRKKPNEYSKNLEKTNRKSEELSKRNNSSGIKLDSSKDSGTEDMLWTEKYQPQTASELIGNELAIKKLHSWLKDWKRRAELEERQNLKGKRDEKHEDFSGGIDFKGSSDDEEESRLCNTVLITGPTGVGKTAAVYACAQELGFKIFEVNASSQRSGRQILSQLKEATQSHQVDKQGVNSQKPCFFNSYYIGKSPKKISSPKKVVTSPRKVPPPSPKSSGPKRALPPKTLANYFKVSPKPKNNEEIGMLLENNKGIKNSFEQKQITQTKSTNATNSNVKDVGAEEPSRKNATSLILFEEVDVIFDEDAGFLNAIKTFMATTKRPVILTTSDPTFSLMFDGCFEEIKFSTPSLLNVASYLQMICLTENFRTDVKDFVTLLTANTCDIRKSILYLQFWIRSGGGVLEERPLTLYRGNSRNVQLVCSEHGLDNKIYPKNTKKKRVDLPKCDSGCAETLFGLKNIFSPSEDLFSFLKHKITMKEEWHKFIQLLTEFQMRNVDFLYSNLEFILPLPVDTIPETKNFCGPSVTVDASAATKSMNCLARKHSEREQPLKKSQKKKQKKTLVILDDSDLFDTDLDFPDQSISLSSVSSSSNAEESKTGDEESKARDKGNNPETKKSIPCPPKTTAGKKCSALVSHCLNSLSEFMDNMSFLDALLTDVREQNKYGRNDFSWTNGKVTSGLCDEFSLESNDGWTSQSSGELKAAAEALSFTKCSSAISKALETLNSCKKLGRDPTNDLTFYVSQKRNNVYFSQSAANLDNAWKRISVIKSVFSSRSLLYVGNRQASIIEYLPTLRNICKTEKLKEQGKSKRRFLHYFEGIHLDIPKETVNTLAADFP
Method in brief: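 Suppression of ELG1-luciferase signal was read by ONE-Glo luminescence in HEK293T reporter cells after 16 h at 37 C co-treatment with compound and 5-fluorouridine as DNA-damaging agent.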

[2] = molecular target: ATPase family AAA domain-containing protein 5 (Homo sapiens) (UniProt Q96QE3); assay: qHTS screen for small molecules that inhibit ELG1-dependent DNA repair in human embryonic kidney (HEK293T) cells expressing luciferase-tagged ELG1: Hit Confirmation using MMS Stimulated ELG1 (AID 624249); settings: HEK293T luciferase-tagged ELG1 level; further: potency means the concentration at half of the fitted maximal effect; nearly all actives have a fitted effect of over 60% in size
Method in brief: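 ELG1-luciferase HEK293T cells were plated at 2,000 cells/well, and about 5 h later test compounds were pin-transferred alongside MMS (final 10 µM). After 16 h, luciferase activity was read with Amplight reagent; hits suppress the signal.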

[3] = qHTS screen for small molecules that inhibit ELG1-dependent DNA repair: Hit Confirmation with MMS Viability (AID 624251); settings: Cell viability with MMS;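 further: ELG1-luc HEK293T cells co-treated with 10 µM MMS; potency means the concentration at half of the fitted maximal effect; nearly all actives have a fitted effect of over 60% in size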
Method in brief: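 Luminescent ATP read-out (CellTiter-Glo) gives viability of ELG1-luc HEK293T cells exposed to compounds together with 10 µM methyl methanesulfonate for 16 h.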

[4] = molecular target: Luciferin 4-monooxygenase (Photinus pyralis) (UniProt P08659); assay: qHTS screen for small molecules that inhibit ELG1-dependent DNA repair: Hit Confirmation in Biochemical Luciferin Assay (AID 624253); settings: purified firefly luciferase, luminescence counter-screen; series mostly up to 57.5 µM; further: on the % scale 0 is the no-effect control and ±100 the full control effect
Method in brief: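 Luminescent signal from firefly luciferase acting on its luciferin substrate reagent was recorded with a CCD plate imager after compounds or DMSO had been pinned into the substrate and enzyme added last.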

[5] = qHTS Assay for Identifying Gametocytocidal Compounds (AID 743244); further: potency means the concentration at half of the fitted maximal effect;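 on max response: on the % scale 0 is the no-effect control and ±100 the full control effect; actives lower the fluorescent signal which means gametocytes are killed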; settings: P. falciparum 3D7 stage III-V gametocytes, alamarBlue, 72 h; max response: stronger effect = lower value
Method in brief: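 Using 20,000 stage III–V 3D7 gametocytes per well, compounds were incubated 72 h under 37 °C/5% CO2. Viability was then assessed by 24 h alamarBlue reduction, measured fluorometrically at 525/598 nm.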

[6] = molecular target: Guanine nucleotide-binding protein G(i) subunit alpha-1 (Homo sapiens) (UniProt P63096); assay: qHTS Assay for Inhibitors of RGS12 GoLoco Motif Activity (Green Fluorophore) (AID 879); settings: Galphai1/FITC-RGS12 GoLoco peptide, fluorescence polarization; series mostly up to 57.1 µM;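 further: 0% = labeled peptide with Gαi1 and full inhibition = labeled peptide alone without protein; negative values mean loss of peptide binding seen as reduced polarization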
Sequence of Guanine nucleotide-binding protein G(i) subunit alpha-1 (Homo sapiens) (P63096 whole entry, looked up): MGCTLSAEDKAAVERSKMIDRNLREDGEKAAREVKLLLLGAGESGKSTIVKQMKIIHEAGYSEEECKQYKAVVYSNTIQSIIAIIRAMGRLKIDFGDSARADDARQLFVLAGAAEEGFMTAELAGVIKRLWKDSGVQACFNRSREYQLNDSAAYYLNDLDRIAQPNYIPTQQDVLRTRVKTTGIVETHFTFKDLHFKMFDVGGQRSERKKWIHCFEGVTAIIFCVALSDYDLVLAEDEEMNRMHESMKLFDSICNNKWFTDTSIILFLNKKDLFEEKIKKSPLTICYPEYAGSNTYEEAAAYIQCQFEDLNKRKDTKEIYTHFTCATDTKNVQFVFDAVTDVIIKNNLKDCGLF
Method in brief: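 Fluorescence polarization assay: 50 nM Gαi1 with 10 nM FITC-labeled RGS12 GoLoco peptide in 10 mM Tris pH 7.5, 150 mM NaCl, 0.1 mM GDP, 0.05% NP40, 10 min at room temperature with compound.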

[7] = molecular target: Cytochrome P450 3A4 (Homo sapiens) (UniProt P08684); assay: qHTS Assay for Activators of Cytochrome P450 3A4 (AID 885); settings: recombinant CYP3A4, Luciferin-PPXE luminescence, 60 min; series mostly up to 57.1 µM; further: nearly all actives have a fitted effect of over 65% in size
Sequence of Cytochrome P450 3A4 (Homo sapiens) (P08684 whole entry, looked up): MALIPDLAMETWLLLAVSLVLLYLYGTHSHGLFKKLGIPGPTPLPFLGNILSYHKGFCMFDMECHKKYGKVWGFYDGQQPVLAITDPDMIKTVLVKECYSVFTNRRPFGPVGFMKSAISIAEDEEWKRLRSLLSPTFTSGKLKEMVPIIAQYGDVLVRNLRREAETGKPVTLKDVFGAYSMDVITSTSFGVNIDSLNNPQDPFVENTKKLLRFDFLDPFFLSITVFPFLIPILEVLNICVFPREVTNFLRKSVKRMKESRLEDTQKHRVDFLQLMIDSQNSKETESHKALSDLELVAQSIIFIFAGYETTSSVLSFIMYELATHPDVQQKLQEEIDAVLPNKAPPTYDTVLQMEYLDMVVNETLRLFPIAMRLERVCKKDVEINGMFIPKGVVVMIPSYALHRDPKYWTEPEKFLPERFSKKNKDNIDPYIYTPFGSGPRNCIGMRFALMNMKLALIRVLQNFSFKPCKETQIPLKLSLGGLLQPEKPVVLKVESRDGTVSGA
Method in brief: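 20nM CYP3A4 + 25uM Luciferin-PPXE (=KM), 200mM KPO4; cpd 10 min RT; NADPH regen, 60 min RT; stop w/ detection buffer, 20 min; luminescence. Normalized to 57 uM ketoconazole.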

[8] = molecular target: Alpha-galactosidase (Coffea arabica) (UniProt Q42656); assay: Counterscreen for Glucocerebrosidase Inhibitors: qHTS Assay for Coffee Bean alpha-Galactosidase at pH 4.5 (AID 957); settings: purified coffee bean alpha-galactosidase, fluorogenic substrate; series mostly up to 76.9 µM;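 further: plate controls were enzyme alone for no effect and no enzyme for full effect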
Sequence of Alpha-galactosidase (Coffea arabica) (Q42656 whole entry, looked up): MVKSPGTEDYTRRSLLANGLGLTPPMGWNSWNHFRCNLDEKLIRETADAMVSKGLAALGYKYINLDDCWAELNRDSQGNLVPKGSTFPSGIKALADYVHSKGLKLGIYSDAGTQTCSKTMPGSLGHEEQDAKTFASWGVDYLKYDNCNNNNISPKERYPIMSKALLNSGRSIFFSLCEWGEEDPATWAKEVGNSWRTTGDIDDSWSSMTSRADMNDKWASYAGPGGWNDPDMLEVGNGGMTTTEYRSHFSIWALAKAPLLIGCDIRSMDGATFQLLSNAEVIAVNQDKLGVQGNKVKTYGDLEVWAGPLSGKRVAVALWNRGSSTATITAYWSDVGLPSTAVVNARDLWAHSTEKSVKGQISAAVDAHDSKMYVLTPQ
Method in brief: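 Coffee bean alpha-galactosidase 2 nM, substrate 4-MU-alpha-Gal 80 uM, pH 4.5 citrate/Tween-20, 20 min RT. Cpd titration 0.7 nM–77 uM. Stop pH 10, fluorescence 365/440 nm; Hill-equation AC50.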

[9] = molecular target: Alpha-galactosidase (Coffea arabica) (UniProt Q42656); assay: Counterscreen for Glucocerebrosidase Inhibitors: qHTS Assay for Coffee Bean alpha-Galactosidase at pH 5.9 (AID 998); settings: coffee bean alpha-galactosidase enzyme assay; series mostly up to 76.9 µM;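 further: plate controls were uninhibited enzyme for no effect and no-enzyme basal signal for full effect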
Method in brief: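 Compounds were titrated from 0.7 nM to 77 uM against green coffee bean alpha-galactosidase (2 nM) using 80 uM fluorogenic 4-methylumbelliferyl substrate. After 20 min at room temperature, reactions were stopped at pH 10 and read by fluorescence.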

[10] = qHTS assay for small molecule agonists of the antioxidant response element (ARE) signaling pathway (AID 651741; active means well fitted activation curve with a large enough effect in the signal ratio; the % refers to the signal ratio; further: potency means the concentration at half of the fitted maximal effect; on activation: % of control where 0% means no effect); settings: HepG2 ARE-bla reporter, beta-lactamase FRET ratio, 16 h; series mostly up to 96 µM
Method in brief: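 Quantitative HTS in HepG2 cells stably expressing an ARE-beta-lactamase reporter; 16 h compound exposure at 37 C, followed by 2 h room-temperature incubation with LiveBLAzer B/G FRET substrate and fluorescence measurement.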

[11] = qHTS profiling for inhibitors of Plasmodium falciparum (3D7) proliferation (AID 743322);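 further: infected erythrocytes exposed to compound for 72 h before lysis; 100% = DMSO vehicle wells and 0% = 0.29 µM artemisinin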; settings: P. falciparum 3D7 proliferation; at 28.7 µM (top of the series) unless noted
Method in brief: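 Erythrocytes infected with P. falciparum (0.3% parasitemia, 2.5% hematocrit) incubated with compounds 72 h at 37 C, 5% CO2. Lysis with saponin/Triton buffer containing SYBR Green I, overnight at room temperature in the dark; DNA fluorescence (485/535 nm) normalised to 0.29 uM artemisinin and DMSO.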

[12] = qHTS profiling for inhibitors of Plasmodium falciparum (DD2) proliferation (AID 743323; call rule not given here); settings: lower = more inhibition; at 28.7 µM (top of the series) unless noted
Method in brief: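 SYBR Green fluorescence (ex 485, em 535 nm) of lysed cultures gives parasite DNA content; wells normalized to artemisinin (0.29 uM) and DMSO controls. Infected red cells: 0.3% parasitemia, 2.5% hematocrit, 72 h, 37 C.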

[13] = qHTS profiling for inhibitors of Plasmodium falciparum (HB3) proliferation (AID 743324); settings: Plasmodium falciparum HB3 blood-stage proliferation; at 28.7 µM (top of the series) unless noted;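 further: 100% = DMSO vehicle wells and 0% = artemisinin-treated control wells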
Method in brief: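 P. falciparum HB3 grown in erythrocytes (0.3% parasitemia, 2.5% hematocrit final) with compound for 72 h at 37 C, 5% CO2. Parasite DNA detected by SYBR Green after saponin/triton lysis overnight; normalized to 0.29 uM artemisinin and DMSO.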

[14] = qHTS assay for environmental chemicals that activate the Aryl hydrocarbon Receptor (AhR) signaling pathway (AID 651777); settings: 1A2-DRE human hepatoma cells, luciferase, 24 h; activation: stronger effect = higher value; further: % of control where 0% means no effect; nearly all actives have a fitted effect of over 15% in size
Method in brief: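 1A2-DRE human hepatoma reporter line; 1,200 cells/well; cmpd or DMSO 24 h, 37 C/5% CO2; One-Glo 30 min RT; luciferase lum.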

[15] = molecular target: Peroxisome proliferator-activated receptor alpha (Homo sapiens) (UniProt Q07869); assay: qHTS assay for small molecule agonists of the peroxisome proliferator-activated receptor alpha (PPARalpha) signaling pathway (AID 651778); settings: PathHunter PPARalpha complementation, chemiluminescence, 6 h; max response: stronger effect = higher value; further: % of control where 0% means no effect
Sequence of Peroxisome proliferator-activated receptor alpha (Homo sapiens) (Q07869 whole entry, looked up): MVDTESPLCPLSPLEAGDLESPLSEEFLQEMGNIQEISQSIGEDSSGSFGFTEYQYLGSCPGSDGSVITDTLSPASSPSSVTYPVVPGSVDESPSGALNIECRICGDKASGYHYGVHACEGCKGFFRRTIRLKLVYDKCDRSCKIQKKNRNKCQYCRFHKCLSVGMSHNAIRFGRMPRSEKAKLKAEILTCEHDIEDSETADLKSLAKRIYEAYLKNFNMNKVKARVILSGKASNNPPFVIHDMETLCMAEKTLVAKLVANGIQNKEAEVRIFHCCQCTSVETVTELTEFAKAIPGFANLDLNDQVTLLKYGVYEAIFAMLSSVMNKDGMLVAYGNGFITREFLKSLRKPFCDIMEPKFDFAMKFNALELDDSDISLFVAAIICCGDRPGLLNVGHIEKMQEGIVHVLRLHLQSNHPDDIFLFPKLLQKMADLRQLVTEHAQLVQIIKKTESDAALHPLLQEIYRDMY
Method in brief: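 Chemiluminescence from complemented enzyme reported PPARalpha activation in cells after 6 hr of compound treatment at 37 C. The detection reagent was incubated for 60 min at room temperature, and compounds were scored as agonists.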

[16] = qHTS assay for small molecule agonists of the antioxidant response element (ARE) signaling pathway measured by Nrf2-dependant transcriptional activity (AID 720636; active means well fitted curve in the direction sought with a large enough effect in the repeat runs; an effect the other way counts as inactive or inconclusive; further: potency means the concentration at half of the fitted maximal effect); settings: ARE-luc HepG2, Nrf2 luciferase reporter, 16 h; series mostly up to 92.4 µM
Method in brief: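 Cells: ARE-luc HepG2 with Nrf2-responsive luciferase. Medium contained 1% dialyzed FBS. Compound exposure lasted 16 hr at 37 C and 5% CO2, followed by ONE-Glo luciferase detection.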

[17] = qHTS assay for small molecule agonists of the antioxidant response element (ARE) signaling pathway measured by Nrf2-dependant transcriptional activity - cell viability counter screen (AID 720653; active means well fitted curve in the direction sought with a large enough effect in the repeat runs; an effect the other way counts as inactive or inconclusive; further: potency means the concentration at half of the fitted maximal effect); settings: ARE-bla HepG2 viability, CellTiter-Glo ATP luminescence, 16 h; max response: stronger effect = lower value
Method in brief: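 Cytotoxicity counter screen: intracellular ATP quantified by CellTiter-Glo luminescence in the same ARE-bla HepG2 plates, after 16 h compound exposure and a 2 h beta-lactamase substrate step.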

[18] = qHTS assay for cell viability of HEK293 cells (AID 743288); settings: ATP luminescence (CellTiter-Glo), 18 h; max response: stronger effect = lower value; further: potency means the concentration at half of the fitted maximal effect; nearly all actives have a fitted effect of over 50% in size
Method in brief: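 Parental HEK293 cells were seeded at 2,000 cells/well, rested at least 5 h at 37 C, then exposed to compounds in DMSO for 18 h at 37 C. Viability was read as ATP-dependent luciferase luminescence after 30 min at room temperature.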

[19] = qHTS assay for cell viability of the p53RE-bla HCT-116 cell line (AID 743292); settings: p53RE-bla HCT-116 viability, ATP luminescence, 16 h; series mostly up to 95 µM; further: potency means the concentration at half of the fitted maximal effect; nearly all actives have a fitted effect of over 55% in size
Method in brief: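 HCT-116 p53RE-bla cells seeded 4,000/well; 5 h at 37 C; compound (DMSO) added; 16 h at 37 C; CellTiter-Glo added, 30 min RT; luminescence read.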

[20] = qHTS assay for small molecule activators of the human pregnane X receptor (PXR) signaling pathway (AID 720659; call rule not given here; further: 0% is about no effect); settings: DPX-2 HepG2 CYP3A4-luciferase, 24 h; series mostly up to 92.3 µM

C[C@@H]1C[C@H]2CC[C@H](O2)[C@H](C)C(=O)O[C@@H](C)C[C@@H]2CC[C@@H](O2)[C@@H](C)C(=O)O[C@H](C)C[C@H]2CC[C@H](O2)[C@H](C)C(=O)O[C@@H](C)C[C@@H]2CC[C@@H](O2)[C@@H](C)C(=O)O1
Potency [1]: 14100 nM (active)
Potency [2]: 88.9 nM (active)
Potency [3]: 99.7 nM (active)
outcome [4]: inactive

C[C@]12O[C@H](C[C@]1(O)CO)n1c3ccccc3c3c4c(c5c6ccccc6n2c5c31)CNC4=O
Potency [5]: 2510 nM (active)

C[C@@]12C=CC(=O)C=C1CC[C@@H]1C2=CC[C@]2(C)[C@@H]1CC[C@H]2C(=O)CN1CCN(c2cc(N3CCCC3)nc(N3CCCC3)n2)CC1
Potency [6]: inactive
Potency [7]: inactive
outcome [8]: inactive
outcome [9]: inactive

C[C@H]1[C@@H](OC(=O)CCC(=O)O)O[C@@H]2OC3(C)CC[C@H]4[C@H](C)CC[C@@H]1[C@@]24OO3
Potency [5]: 66.2 nM (active)

O=C(O)CN(CCN(CC(=O)O)CC(=O)O)CC(=O)O
Potency [10]: inactive
max response [5]: 12.5% (inactive)

CCCCN(CCCC)CCC(OC(=O)O[C@H]1CCC[C@]2(C1)OOC1(O2)C2CC3CC(C2)CC1C3)c1cc2c(Cl)cc(Cl)cc2c2cc(C(F)(F)F)ccc12 (stereo partly specified)
remaining parasite growth % (stronger effect = lower value) [11]: -0.262%
activity, percent of control [12]: 0.194%
remaining proliferation (% of control), lower = more inhibition [13]: 0.0614%

[Cl][Sn]([c]1ccccc1)([c]1ccccc1)[c]1ccccc1
Potency [10]: 486 nM (active)
activation [14]: -11.4% (inactive)
max response [15]: -6.19% (inactive)
Potency [16]: 486 nM (active)
Potency [17]: 891 nM (active)
Potency [18]: 2820 nM (active)
Potency [19]: 7940 nM (active)
outcome [20]: inactive

O=C1C(=O)c2ccccc2C(O)=C1C1CCC2(CC1)OOC1(O2)C2CC3CC(C2)CC1C3 (stereo unspecified)
remaining parasite growth % (stronger effect = lower value) [11]: 0.339%
activity, percent of control [12]: -0.0523%
remaining proliferation (% of control), lower = more inhibition [13]: 0.423%
